Measurements from PubChem BioAssay (Tox21).
Inconclusive results are not listed. Active and inactive are the calls of the source. Unless noted, the call rests on the fitted dose curve; in most records, active means well fitted curve in the direction sought with a large enough effect in the repeat runs; inconclusive means weak or mixed curves; inactive means no such curve, though single readings can be large; an effect the other way counts as inactive or inconclusive.

How the values were obtained:
[1] = qHTS assay to identify small molecule antagonists of the glucocorticoid receptor (GR) signaling pathway - cell viability counter screen (AID 720693); further: nearly all actives have a fitted effect of over 55% in size
[2] = qHTS assay for identifying genotoxic compounds that show differential cytotoxicity against isogenic chicken DT40 cell lines with known DNA damage response pathways - Rev3 mutant cell line (AID 743014); further: nearly all actives have a fitted effect of over 55% in size
[3] = qHTS assay for identifying genotoxic compounds that show differential cytotoxicity against isogenic chicken DT40 cell lines with known DNA damage response pathways - Rad54/Ku70 mutant cell line (AID 743015); further: nearly all actives have a fitted effect of over 60% in size
[4] = qHTS assay to identify small molecule antagonists of the androgen receptor (AR) signaling pathway - cell viability counter screen (AID 743033; further: nearly all actives have a fitted effect of over 45% in size)
[5] = biological target: Androgen receptor (Homo sapiens) (UniProt P10275); experiment: qHTS assay to identify small molecule agonists of the androgen receptor (AR) signaling pathway (AID 743036; active means well fitted activation curve with a large enough effect in the signal ratio in the repeat runs, with a control signal flat, not every such curve was filed as active; the % refers to the signal ratio)
Summary of the method: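 AR-UAS-bla HEK293 cells, plated 4 h before dosing, were treated with compound for 16 h at 37C. beta-Lactamase reporter read after 2 h with LiveBLAzer B/G FRET substrate at room temperature.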

[6] = biological target: Androgen receptor (Homo sapiens) (UniProt P10275); experiment: qHTS assay to identify small molecule agonists of the androgen receptor (AR) signaling pathway using the MDA cell line (AID 743040; further: nearly all actives have a fitted effect of over 20% in size)
Summary of the method: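 Stable MMTV-luciferase reporter in MDA-kb2 cells; note the promoter carries GR as well as AR response elements. 16 h compound treatment, 37C, 0% CO2; ONE-Glo luminescence endpoint.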

[7] = qHTS assay to identify small molecule antagonists of the androgen receptor (AR) signaling pathway using the MDA cell line - cell viability counter screen (AID 743041; further: nearly all actives have a fitted effect of over 45% in size)
Summary of the method: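 Using the breast carcinoma line MDA-kb2 AR-luc, test chemicals were co-incubated with R1881 for 16 h; CellTiter-Fluor reagent, added at 15.5 h, provided a fluorescence measure of live cells.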

[8] = biological target: Androgen receptor (Homo sapiens) (UniProt P10275); experiment: qHTS assay to identify small molecule antagonists of the androgen receptor (AR) signaling pathway using the MDA cell line (AID 743042; further: nearly all actives have a fitted effect of over 55% in size)
Summary of the method: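 Antagonist mode: compounds plus R1881 agonist added to MDA-kb2 AR-luc cells, incubated 16 h at 37C. Luciferase reporter luminescence quantified, with multiplexed CellTiter-Fluor readout for cell viability.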

[9] = qHTS assay to identify small molecule antagonists of the thyroid receptor (TR) signaling pathway - cell viability counter screen (AID 743064); further: nearly all actives have a fitted effect of over 50% in size
Summary of the method: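 GH3.TRE-Luc rat pituitary cells dosed after 4 hr plating, co-stimulated with T3 at 1 nM final, incubated 23.5 h at 37 C. Viability measured in the same wells by CellTiter-Fluor fluorescence after 30 min further at 37 C.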

[10] = qHTS assay to identify small molecule antagonists of the thyroid receptor (TR) signaling pathway (AID 743065); further: series mostly up to about 70 µM; nearly all actives have a fitted effect of over 55% in size
Summary of the method: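 Antagonism measured as loss of luciferase signal in GH3 cells stably carrying a TRE-luciferase reporter, co-treated with compound and T3 (1 nM final) for 23.5 h at 37 C. Viability was read in the same well by CellTiter-Fluor.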

[11] = tested on: thyroid hormone receptor (rat, GH3 cells); experiment: qHTS assay to identify small molecule agonists of the thyroid receptor (TR) signaling pathway (AID 743066; calls by dose curve)
[12] = biological target: Estrogen receptor (Homo sapiens) (UniProt P03372); experiment: qHTS assay to identify small molecule antagonists of the estrogen receptor alpha (ER-alpha) signaling pathway (AID 743069; active means well fitted curve in the direction sought with a large enough effect in the signal ratio in the repeat runs, not every such curve was filed as active; the % refers to the signal ratio)
Summary of the method: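 Fluorescence intensity from a beta-lactamase FRET substrate served as the read-out. Cells: HEK293 with stably integrated ER-alpha-UAS-bla reporter. Agonist 17beta-estradiol was co-added with compounds; incubation 18 hr at 37C, substrate 2 hr at room temperature.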

[13] = qHTS assay to identify small molecule antagonists of the estrogen receptor alpha (ER-alpha) signaling pathway - cell viability counter screen (AID 743074; calls by dose curve; further: nearly all actives have a fitted effect of over 45% in size)
[14] = biological target: Estrogen receptor (Homo sapiens) (UniProt P03372); experiment: qHTS assay to identify small molecule agonists of the estrogen receptor alpha (ER-alpha) signaling pathway (AID 743075; calls by dose curve)
[15] = biological target: Estrogen receptor (Homo sapiens) (UniProt P03372); experiment: qHTS assay to identify small molecule agonists of the estrogen receptor alpha (ER-alpha) signaling pathway using the BG1 cell line (AID 743079); further: nearly all actives have a fitted effect of over 20% in size
[16] = qHTS assay to identify small molecule antagonists of the estrogen receptor alpha (ER-alpha) signaling pathway using the BG1 cell line (AID 743080; calls by dose curve;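 further: BG1 cells stimulated with 17beta-estradiol alongside compound; series mostly up to about 70 µM; nearly all actives have a fitted effect of over 25% in size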)
Summary of the method: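 Readout is ONE-Glo luminescence, taken 30 min at room temperature after reagent addition, preceded by a CellTiter-Fluor viability read; BG1-Luc-4E2 cells had received compound and 17beta-estradiol for 21.5 h at 37 C.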

[17] = qHTS assay to identify small molecule antagonists of the estrogen receptor alpha (ER-alpha) signaling pathway using the BG1 cell line - cell viability counter screen (AID 743081);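 further: compound given together with 17beta-estradiol as the ER stimulus; series mostly up to about 70 µM; nearly all actives have a fitted effect of over 45% in size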
Aromatase (Homo sapiens) = Aromatase (Homo sapiens) (UniProt P11511); experiment: qHTS assay to identify aromatase inhibitors (AID 743083)
[18] = qHTS assay to identify aromatase inhibitors - cell viability counter screen (AID 743084)
[19] = qHTS assay for identifying genotoxic compounds that show differential cytotoxicity against isogenic chicken DT40 cell lines with known DNA damage response pathways - wild type cell line (AID 743012); further: nearly all actives have a fitted effect of over 60% in size
Summary of the method: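 Viability by ATP luminescence (CellTiter-Glo, 30 min RT) after 40 h compound treatment at 37 C/5% CO2, using 300 parental DNA repair-proficient DT40 cells per well.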

Measured: Potency

Chain of Androgen receptor (Homo sapiens) (P10275 whole entry, looked up): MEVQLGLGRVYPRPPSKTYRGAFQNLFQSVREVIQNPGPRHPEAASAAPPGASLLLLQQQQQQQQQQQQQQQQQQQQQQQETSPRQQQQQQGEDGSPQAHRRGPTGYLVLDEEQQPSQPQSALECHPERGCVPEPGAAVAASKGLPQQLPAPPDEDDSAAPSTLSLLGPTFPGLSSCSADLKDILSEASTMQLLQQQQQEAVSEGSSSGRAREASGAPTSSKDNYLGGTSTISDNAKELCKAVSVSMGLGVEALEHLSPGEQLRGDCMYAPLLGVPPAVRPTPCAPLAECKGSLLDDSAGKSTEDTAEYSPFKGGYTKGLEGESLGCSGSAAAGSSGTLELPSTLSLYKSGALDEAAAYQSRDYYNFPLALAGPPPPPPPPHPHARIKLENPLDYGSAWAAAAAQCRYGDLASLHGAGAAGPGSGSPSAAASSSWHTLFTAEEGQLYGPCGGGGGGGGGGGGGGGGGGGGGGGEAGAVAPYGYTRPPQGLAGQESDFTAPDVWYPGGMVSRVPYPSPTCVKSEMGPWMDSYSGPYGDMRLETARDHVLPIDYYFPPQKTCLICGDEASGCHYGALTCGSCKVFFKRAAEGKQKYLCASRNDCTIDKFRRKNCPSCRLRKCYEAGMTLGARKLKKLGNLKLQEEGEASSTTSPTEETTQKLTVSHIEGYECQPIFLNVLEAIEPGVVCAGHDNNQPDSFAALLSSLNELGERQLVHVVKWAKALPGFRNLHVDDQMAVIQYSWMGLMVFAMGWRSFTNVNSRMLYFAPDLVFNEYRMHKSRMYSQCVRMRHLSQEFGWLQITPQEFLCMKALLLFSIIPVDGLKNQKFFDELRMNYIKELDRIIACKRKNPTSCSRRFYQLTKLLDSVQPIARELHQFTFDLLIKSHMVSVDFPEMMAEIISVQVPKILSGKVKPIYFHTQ
Chain of Aromatase (Homo sapiens) (P11511 whole entry, looked up): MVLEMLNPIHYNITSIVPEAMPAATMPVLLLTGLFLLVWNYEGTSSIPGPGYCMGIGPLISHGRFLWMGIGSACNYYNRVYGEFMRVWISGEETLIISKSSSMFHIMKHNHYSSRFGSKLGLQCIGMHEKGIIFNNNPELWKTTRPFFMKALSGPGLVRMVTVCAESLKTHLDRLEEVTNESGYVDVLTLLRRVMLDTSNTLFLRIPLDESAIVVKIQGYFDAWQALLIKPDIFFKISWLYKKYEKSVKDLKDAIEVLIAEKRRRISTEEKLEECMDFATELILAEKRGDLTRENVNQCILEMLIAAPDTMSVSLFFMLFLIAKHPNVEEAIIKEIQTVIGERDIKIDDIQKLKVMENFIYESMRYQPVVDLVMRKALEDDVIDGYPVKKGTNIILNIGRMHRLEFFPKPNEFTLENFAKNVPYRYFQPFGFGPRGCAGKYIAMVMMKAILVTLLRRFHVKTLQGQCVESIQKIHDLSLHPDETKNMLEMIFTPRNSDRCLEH
Chain of Estrogen receptor (Homo sapiens) (P03372 whole entry, looked up): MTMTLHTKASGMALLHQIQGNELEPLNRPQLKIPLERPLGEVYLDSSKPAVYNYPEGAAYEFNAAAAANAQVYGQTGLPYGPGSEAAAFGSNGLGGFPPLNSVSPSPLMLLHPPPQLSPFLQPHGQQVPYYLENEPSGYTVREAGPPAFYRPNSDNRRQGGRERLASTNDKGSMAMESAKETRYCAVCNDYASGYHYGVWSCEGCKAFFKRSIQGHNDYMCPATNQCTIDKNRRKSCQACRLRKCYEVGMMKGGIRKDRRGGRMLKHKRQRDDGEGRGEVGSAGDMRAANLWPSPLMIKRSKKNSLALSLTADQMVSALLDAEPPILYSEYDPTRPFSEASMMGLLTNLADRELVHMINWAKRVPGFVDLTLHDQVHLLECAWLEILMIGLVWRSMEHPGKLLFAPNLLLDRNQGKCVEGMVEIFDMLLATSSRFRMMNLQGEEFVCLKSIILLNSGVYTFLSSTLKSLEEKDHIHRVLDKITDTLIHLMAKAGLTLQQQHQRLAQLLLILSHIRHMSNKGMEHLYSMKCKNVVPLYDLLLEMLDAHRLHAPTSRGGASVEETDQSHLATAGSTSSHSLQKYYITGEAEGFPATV

Cc1cn([C@H]2C[C@H](F)[C@@H](CO)O2)c(=O)[nH]c1=O
not listed: [19]
inactive: all other assays above

CC(C)(C)C1(CCc2ccc(Cl)cc2)CO1 (stereo not given)
not listed: [2] | [3] | [5] | [6] | [8]
inactive: all other assays above

CCCCCCCCCCCCCOS(=O)(=O)O
inactive: [1] | [19] | [6] | [7] | [8] | [9] | [11] | [13] | [17] | Aromatase (Homo sapiens) | [18]

O=C(O)c1cc(Cl)cc(Cl)c1O
not listed: [10] | [12] | [14] | [15] | [16] | [19]
inactive: all other assays above

Nc1ccc(S(=O)(=O)NCc2ccccc2)cc1
inactive: [1] | [19] | [3] | [4] | [9] | [10] | [11] | [13] | [17] | Aromatase (Homo sapiens) | [18]
